# About 240 (0.071%) of roughly 340,000 compounds were called active. A call without a number means that no potency is given here. Not shown: some 5% with an inconclusive outcome. Calls follow the shape of the full dose curve. The full list was thinned out, with actives kept by preference.
# Molecular target: Snurportin-1 (Homo sapiens) + GTP-binding nuclear protein Ran (Homo sapiens) + Importin subunit beta-1 (Homo sapiens) (UniProt O95149+P62826+Q14974)
# Assay: qHTS Assay for Inhibitors of RanGTP induced Rango (Ran-regulated importin-beta cargo) - Importin beta complex dissociation; also: nearly all actives have a fitted effect of over 45% in size
# Details: Biochemical FRET Rango-importin beta; series mostly up to 46.1 µM
# From the text: NIH Molecular Libraries Probe Production Centers Network [MLPCN] NIH Chemical Genomics Center [NCGC] MLPCN Grant: R03 MH090808-01A1 Assay Submitter (PI): Petr Kalab NCGC Assay Overview: The small GTPase Ran regulates transport of macromolecules between the nucleus and the cytoplasm (nuclear transport) and has important functions in mitotic spindle assembly, nuclear envelope (NE) formation and nuclear pore complex (NPC) assembly. RanGTP gradient is thought to promote spindle assembly by providing a spatial clue to microtubule nucleation and Aurora A activation. Because the localized release and binding of importin alpha cargos relays this spatial clue to SAFs, inhibitors of the Rango - importin beta complex can then be used in further understanding their role in cell cycle specifically in mitosis progression. […] Activation of Aurora A has been linked to different types of cancer and a number of Aurora kinase inhibitors are being developed as potential canter therapeutics; therefore, identified inhibitors of this complex could be developed into potential anti-mitotic probes for cancer treatment. Purified recombinant proteins Rango - importin beta and RanGTP-RCC1 stock premixes were provided by the assay submitter. The assay used a fluorescence resonance energy transfer (FRET) Rango biosensor that contains the IBB of human snurportin 1 flanked by yellow fluorescent protein (EYFP) at the amino terminus and cerulean CFP10 at the carboxy terminus. […] RanGTP binding to the complex (in the presence of RCC1) releases the Rango from the complex. The flexibility of the IBB in the freed Rango allows the donor - acceptor fluorophores to interact, resulting in a high FRET signal. Inhibitors will therefore be identified based on the ability to interfere with the FRET signal increase. DMSO treated and no RanGTP-RCC1 (buffer only) wells were used as negative and positive controls respectively. FRET readings were obtained at two time points. FRET reading prior to importin beta addition (pre-read) were used flag potential compound interference; FRET reading after importin beta addition (post-read) were used to identify inhibitors.
# NCGC Assay Protocol Summary: Two and a half uL/well of Rango- importin beta premix solution (0.1 uM Rango, 0.25 uM importin beta, 1x PBS, 1mM DTT, 0.02% Tween-20, 0.1% BSA final concentrations) was dispensed into 1536-well assay plates (Greiner, solid black medium-binding plates) with Aurora Discovery BioRAPTR Flying Reagent Dispenser (FRD; Beckton-Dickenson). Compound solution (23 nL) was transferred to the assay plate using Kalypsys pin tool equipped with a 1536-pin tool and incubated at room temperature for 5 min followed by a FRET pre-read using the PerkinElmer Envision plate reader. Two and a half uL/well of RanGTP-RCC1 premix solution (0.6 uM Ran, 2mM GTP, 0.2 uM RCC1, 1x PBS, 1mM DTT, 0.02% Tween-20, 0.1% BSA final concentrations) were then added and incubated at room temperature giving a final reaction volume of 5uL. After 45min FRET post-read was obtained via the Envision plate reader using the same optics and settings as the pre-read (CFP/YFP optimized dual optical module D450/D505; excitation mirror CFP 430/24 nm; and emission filters CFP 486/10 nm and YFP 530/10 nm).
# Potency is read from the fitted curve at half-maximal effect.
row,Compound,Potency
1,O=C1/C(=C\c2ccc([N+](=O)[O-])cc2)CS(=O)(=O)C/C1=C/c1ccc([N+](=O)[O-])cc1,inactive
2,O=C(NN=Cc1ccccc1O)NN=Cc1ccccc1O,inactive
3,O=C(O)C1C2C=CC(O2)C1C(=O)Nc1ccccn1 (stereo unspecified),inactive
4,O=S1(=O)CCOC[C@H](Cc2ccccc2)N1Cc1ccccc1Br,inactive
5,CN1C(c2ccc(F)cc2)=CS/C1=C(/C#N)c1nnc2n1-c1ccccc1SC2,inactive
6,O=[N+]([O-])c1cccc(C=NN=Cc2ccccc2O)c1,inactive
7,O=C(/C=C/c1ccc([N+](=O)[O-])o1)NNC(=O)c1ccc(F)cc1,20.6 µM [inhibitor] (active)
8,C=C(C)CNC(=S)Nc1ccc(S(=O)(=O)Nc2cnc3ccccc3n2)cc1,inactive
9,CCc1c(Nc2ccccc2C)nc(N)[nH]c1=O,inactive
10,NC(=O)C1CCN(C(=O)c2cc(S(=O)(=O)N3CCN(c4ccccc4)CC3)ccc2Cl)CC1,inactive
11,CC(C)CN1CC(C)C(=O)N(c2ccccc2)C1=S (stereo unspecified),inactive
12,O=C(NNC(=O)C1CCCC1)c1ccc(F)cc1,inactive
13,CCCCN(C(=O)CSCc1ccc(C)cc1)c1c(N)n(Cc2ccccc2)c(=O)[nH]c1=O,inactive
14,Nc1cc2c(cc1Br)-c1ccc(F)cc1C2=O,inactive
15,CSc1ncnc2c1ncn2CC(=O)C1CCC2C3CCC4=CC(=O)CCC4(C)C3CCC12C (stereo unspecified),inactive
16,CCCN(CCC)S(=O)(=O)c1cc2c(cc1Br)CCN2C(=O)CC,inactive
17,COc1ccc(C2NCCCC2c2ccccc2)cc1 (stereo unspecified),inactive
18,C[C@@H]1ON(C)[C@H]2C[C@H]3c4cc(N5CCN(C)CC5)ccc4CCN3C(=O)[C@@H]12,inactive
19,CCOc1cc(C(=O)Nc2ccc(S(=O)(=O)Nc3cnc4ccccc4n3)cc2)cc(OCC)c1OCC,inactive
20,CC(=NNC(=O)c1ccncc1)c1ccc(Cl)c(Cl)c1,inactive
21,CN1CCC(N(C)C(=O)c2ccc(Cl)c(S(=O)(=O)Nc3ccc(Cl)cc3)c2)CC1,inactive
22,c1ccc(C(=NNc2nc3ccccc3s2)c2ccccn2)cc1,inactive
23,CSCCC(NC(=O)COc1ccccc1)C(=O)OCc1ccc(Cl)cc1 (stereo unspecified),inactive
24,COc1cccc2c1C(=O)c1c(O)c3c(c(O)c1C2=O)CC(O)(C(C)=NNC(=O)c1ccc(Cl)c(Cl)c1)CC3OC1CC(N)C(O)C(C)O1 (stereo unspecified),inactive

row,Compound,Potency
1,O=c1oc2ccccc2c(=O)c2ccccc12,inactive
2,Cc1ccc(/C=C/C(=O)Nc2ccc([N+](=O)[O-])c(NC(=O)/C=C/c3ccc(C)o3)c2)o1,inactive
3,CN(CCc1ccccc1)C(=O)c1cccc(NC(=O)Cc2cccc(NC(=O)C3CCCN(C(=O)C4CCC4)C3)c2)c1 (stereo unspecified),inactive
4,O=C(Cc1ccc(NC(=O)C2CCCN(C(=O)C3CCCCC3)C2)cc1)Nc1cccc(C(=O)N2CCCCC2)c1 (stereo unspecified),inactive
5,COC(=O)c1ccc(CNC(=O)Cn2cc(C)c(=O)[nH]c2=O)cc1,inactive
6,O=C(Cc1ccc(NC(=O)C2CCCN(C(=O)CCc3ccccc3)C2)cc1)Nc1ccc(C(=O)N2CCOCC2)cc1 (stereo unspecified),inactive
7,Oc1cccc(CCc2ccccn2)c1,inactive
8,COC(=O)Cc1c(C)c2ccc(OCC(=O)NCc3ccc4c(c3)OCO4)cc2oc1=O,inactive
9,C=CCN1C=C(C(=O)c2ccccc2)C(=O)CC1,inactive
10,Cc1onc(-c2c(F)cccc2Cl)c1C(=O)Nc1cccc(S(=O)(=O)N2CCCCC2)c1,inactive
11,O=C1CC(C(=O)O)NC(=S)N1 (stereo unspecified),inactive
12,CC(=O)CSc1nc(CCc2ccccc2)c(C#N)c(=O)[nH]1,inactive
13,COC1=NC2=NCCN2C(OC)=N1,inactive
14,COc1ccc2c(c1)C(=O)CC(c1ccccc1)O2 (stereo unspecified),inactive
15,CCC(C)C1(C2CCCC2)NC(=O)NC1=O (stereo unspecified),inactive
16,O=C1C(=O)N(c2ccccc2)C(c2ccccc2)C1c1ccccc1 (stereo unspecified),inactive
17,CCOC(=O)C1CCCN(C(=O)C2CCN(S(=O)(=O)c3ccc(Cl)c(C(F)(F)F)c3)CC2)C1 (stereo unspecified),inactive
18,O=C(Cc1ccc(S(=O)(=O)N2CCOCC2)s1)Nc1ccc(Br)c(C(F)(F)F)c1,inactive
19,O=C1CC[C@@H]2CC3(C[C@@H]4CCN1[C@H]24)Nc1cc([N+](=O)[O-])ccc1NC3=NC1CCCCC1 (stereo partly specified),inactive
20,COc1ccc(NS(=O)(=O)c2ccc(N3CCOCC3)c(NC(=O)/C=C/C(=O)O)c2)cc1,inactive
21,COc1cccc(CC(=NO)c2cccc(OC)c2)c1,inactive
22,CN(C(=O)c1cccc(NC(=O)Cc2ccc(NC(=O)C3CCCN(C(=O)C4CC4)C3)cc2)c1)C1CC1 (stereo unspecified),inactive
23,COc1ccc(C(CNC(=O)c2cccc(S(=O)(=O)Nc3ccc(Br)cc3)c2)N(C)C)cc1 (stereo unspecified),inactive
24,O=C(CC(=O)c1cccnc1)c1ccccc1,inactive

row,Compound,Potency
1,COc1ccc(C(=O)Nc2cccc(/C=C(/CCC(=O)O)c3nc4ccccc4s3)c2)cc1,inactive
2,CC(NC(=O)c1ccccc1)C(=O)OCC(=O)Nc1cccc(S(=O)(=O)N2CCCC2)c1 (stereo unspecified),inactive
3,CC(=NNC(=S)N1CCCCCC1)c1ccccn1,inactive
4,Cc1c(CCC(=O)O)c(=O)oc2cc(OCc3ccc(Br)cc3)ccc12,inactive
5,C[C@@H]1NS(=O)(=O)c2cc(Cl)ccc2O[C@@H]1c1ccccc1,inactive
6,CC1CCCN(C(=O)Cn2c(=O)oc3cc(S(=O)(=O)N4CCCCC4C)ccc32)C1 (stereo unspecified),inactive
7,CN(O)C(=S)c1ccccc1,inactive
8,COc1ccccc1C(=O)c1ccccc1C(=O)c1ccccc1,inactive
9,CCCC(O)(c1ccccc1)C(c1ccccc1)c1ccccn1 (stereo unspecified),inactive
10,CC(C)=CCc1ccc(O)c(=O)cc1C(C)C,inactive
11,CCCCC(=O)NC(c1ccc(OC)c(OC)c1)c1ccc2cccnc2c1O (stereo unspecified),inactive
12,Cn1c(=S)sc2ccc3ccccc3c21,inactive
13,CC1(C)C(=O)CCC2(C)C1=CCC1C2C(=O)CC2(C)C1CCC2(O)C(=O)CO (stereo unspecified),inactive
14,Nc1ncnc2c1cnn2C1CC(O)C(CO)O1 (stereo unspecified),inactive
15,COC[C@@H]1NS(=O)(=O)c2ccc(Br)cc2O[C@H]1c1ccccc1,inactive
16,Cc1ccc(S(=O)(=O)N2CCN(C(=O)COC(=O)/C=C/c3cccc(Cl)c3)CC2)c(C)c1,inactive
17,CC(C)Sc1nc(N)nc2c1ncn2C1OC(CO)C(O)C1O (stereo unspecified),inactive
18,Oc1c(CN2CCOCC2)ccc(CN2CCOCC2)c1O,inactive
19,CCOC(=O)C(CO)NC(=O)C1(NC(C)=O)CCCC1 (stereo unspecified),inactive
20,COc1cc2c(cc1OC)C1C(=O)c3cc(OS(C)(=O)=O)c(OC)cc3C1N(C)C2=O (stereo unspecified),inactive
21,CCOC(=O)N(Cc1ccccc1)C1CC1,inactive
22,CSCCC(NS(=O)(=O)c1ccc(C)cc1)C(=O)N(C)CC(=O)Nc1ccccc1Br (stereo unspecified),inactive
23,COC1=CC(=O)OC(C)(c2ccccc2)C1 (stereo unspecified),inactive
